Experiment in all cases: protein-binding microarray (PBM); PBM: ~300 nM protein, 6 mM HEPES pH 7.8, 80 mM KCl, 0.5 mM EDTA, 0.5 mM EGTA, 6% glycerol, 35 ng/ul poly-dIdC, 1% milk, 1 h, room temperature; Ap Aiptasia and Nv Nematostella (sea anemones) / Co Capsaspora / Aq Amphimedon (sponge) / Dm Drosophila / Hu human; RHD is the Rel homology domain; high values mean tight binding
Holding throughout (conditions): dsDNA, one strand shown

Assay [1] deals with T1, GST-Ap-NF-kB RHD (Exaiptasia pallida (Aiptasia), UniProt A0A913YAJ5 2-422).
T1 sequence: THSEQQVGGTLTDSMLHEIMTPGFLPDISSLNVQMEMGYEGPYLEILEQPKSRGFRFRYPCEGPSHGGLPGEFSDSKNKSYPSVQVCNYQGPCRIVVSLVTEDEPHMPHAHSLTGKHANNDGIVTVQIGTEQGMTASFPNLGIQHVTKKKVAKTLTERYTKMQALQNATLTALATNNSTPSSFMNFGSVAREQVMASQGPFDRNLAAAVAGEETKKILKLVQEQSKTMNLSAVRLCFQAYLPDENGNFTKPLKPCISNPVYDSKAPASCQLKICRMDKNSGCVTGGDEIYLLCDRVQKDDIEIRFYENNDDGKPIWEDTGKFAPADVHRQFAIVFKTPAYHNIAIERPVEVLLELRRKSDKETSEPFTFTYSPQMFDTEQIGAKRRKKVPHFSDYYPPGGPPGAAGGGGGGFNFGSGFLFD

For assay [2], the target named is T2, GST-Nv-NF-kB (Cys allele) (Nematostella vectensis, UniProt E5G601 2-411).
T2 sequence: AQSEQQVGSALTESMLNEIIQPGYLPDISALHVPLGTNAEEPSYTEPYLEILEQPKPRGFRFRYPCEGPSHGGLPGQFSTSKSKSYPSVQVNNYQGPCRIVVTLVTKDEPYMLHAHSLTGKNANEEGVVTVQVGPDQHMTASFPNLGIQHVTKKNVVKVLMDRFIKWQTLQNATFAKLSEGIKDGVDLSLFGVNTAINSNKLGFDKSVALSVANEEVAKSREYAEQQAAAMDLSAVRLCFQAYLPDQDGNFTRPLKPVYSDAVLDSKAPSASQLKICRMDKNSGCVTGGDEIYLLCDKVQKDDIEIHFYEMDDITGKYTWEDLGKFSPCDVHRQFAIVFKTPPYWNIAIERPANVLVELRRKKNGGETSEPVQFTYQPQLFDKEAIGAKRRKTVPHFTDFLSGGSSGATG

The target in assay [3] is T3, GST-Co-NF-kB (Capsaspora owczarzaki, UniProt F1ARL5 200-546).
T3 sequence: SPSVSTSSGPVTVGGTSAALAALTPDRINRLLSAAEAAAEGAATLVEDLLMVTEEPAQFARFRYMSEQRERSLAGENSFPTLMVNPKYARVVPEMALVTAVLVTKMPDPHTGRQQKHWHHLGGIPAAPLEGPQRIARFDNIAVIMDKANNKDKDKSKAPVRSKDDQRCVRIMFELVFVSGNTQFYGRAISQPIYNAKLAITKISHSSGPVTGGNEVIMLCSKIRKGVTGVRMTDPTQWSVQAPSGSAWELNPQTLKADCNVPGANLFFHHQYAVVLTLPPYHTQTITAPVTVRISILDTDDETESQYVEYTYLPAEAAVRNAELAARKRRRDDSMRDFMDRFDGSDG

In assay [4] the target is T4, GST-Dm-Relish (Drosophila melanogaster, UniProt Q94527 99-473).
T4 sequence: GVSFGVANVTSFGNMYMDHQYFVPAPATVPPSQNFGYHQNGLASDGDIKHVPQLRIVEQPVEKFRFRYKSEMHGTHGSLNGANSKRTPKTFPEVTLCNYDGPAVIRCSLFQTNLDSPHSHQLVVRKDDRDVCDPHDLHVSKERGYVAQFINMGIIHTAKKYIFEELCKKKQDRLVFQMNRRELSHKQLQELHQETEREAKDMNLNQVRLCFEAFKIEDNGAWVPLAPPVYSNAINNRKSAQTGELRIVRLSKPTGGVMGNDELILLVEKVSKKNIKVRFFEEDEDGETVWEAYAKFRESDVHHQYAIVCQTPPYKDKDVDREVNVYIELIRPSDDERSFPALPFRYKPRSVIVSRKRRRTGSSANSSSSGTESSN

The target of assay [5] is T5, GST-Aq-NF-kB (Amphimedon queenslandica, UniProt A9Y5G7 2-389).
T5 sequence: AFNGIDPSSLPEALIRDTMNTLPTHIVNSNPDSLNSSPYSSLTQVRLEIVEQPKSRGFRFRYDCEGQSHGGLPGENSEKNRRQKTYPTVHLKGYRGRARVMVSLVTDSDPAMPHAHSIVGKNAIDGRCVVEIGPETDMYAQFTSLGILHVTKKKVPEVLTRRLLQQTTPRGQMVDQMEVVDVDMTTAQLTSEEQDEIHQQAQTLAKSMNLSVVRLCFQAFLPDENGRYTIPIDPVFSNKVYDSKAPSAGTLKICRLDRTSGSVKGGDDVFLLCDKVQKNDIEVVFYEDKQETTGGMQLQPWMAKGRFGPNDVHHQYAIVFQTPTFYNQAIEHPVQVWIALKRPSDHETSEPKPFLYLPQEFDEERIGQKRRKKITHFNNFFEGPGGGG

For the sequence “CCGATTAACATCAGGAACTACCCTGATGTTAATCGGGTCTTGATTCGCTTGACGCTGCTG”, the binding signal in assay [1] worked out at 2.97 z-score; in assay [2], 2.75 z-score; in assay [3], 1.33 z-score; in assay [4], 3.64 z-score; in assay [5], 5.04 z-score.

For “CCGATTAACATCAGGCACCCCCCTGATGTTAATCGGGTCTTGATTCGCTTGACGCTGCTG”, the binding signal stood at 5.14 z-score in assay [1]; 3.21 z-score in assay [2]; 2.79 z-score in assay [3]; 5.16 z-score in assay [4]; 4.88 z-score in assay [5].

For the sequence “CCGATTAACATCAATATACCCCCTGATGTTAATCGGGTCTTGATTCGCTTGACGCTGCTG”, the binding signal in assay [1] is 6.61 z-score; in assay [2], 4.24 z-score; in assay [3], 6.57 z-score; in assay [4] it was 3.69 z-score; in assay [5], 4.03 z-score.

For the sequence “CCGATTAACATCACGGGAAACTCTGATGTTAATCGGGTCTTGATTCGCTTGACGCTGCTG”, the binding signal in assay [1] came out at 3.67 z-score; in assay [2], 4.12 z-score; in assay [3] it was 4.3 z-score; in assay [4], 1.55 z-score; in assay [5], 4.35 z-score.

On to “CCGATTAACATCAGGCCATCCCCTGATGTTAATCGGGTCTTGATTCGCTTGACGCTGCTG”, for which the binding signal in assay [1] was 3.87 z-score; in assay [2] it was 4.02 z-score; in assay [3], 1.22 z-score; in assay [4], 7.89 z-score; in assay [5], 5.6 z-score.

As for “CCGATTAACATCAAGAGTTTCCCTGATGTTAATCGGGTCTTGATTCGCTTGACGCTGCTG”, the binding signal in assay [1] turned out to be 4.29 z-score; in assay [2] it was 5.34 z-score; in assay [3], 3.98 z-score; in assay [4], 2.43 z-score; in assay [5], 5.12 z-score.

Consider “CCGATTAACATCAATACACCCCCTGATGTTAATCGGGTCTTGATTCGCTTGACGCTGCTG”, for which the binding signal in assay [1] was 3.75 z-score; in assay [2], 2.95 z-score; in assay [3] it was 4.19 z-score; in assay [4], 3.33 z-score; in assay [5], 3.5 z-score.

For “CCGATTAACATCAGGGGTGGGAATGATGTTAATCGGGTCTTGATTCGCTTGACGCTGCTG”, the binding signal in assay [1] was found to be 2.31 z-score; in assay [2], 2.09 z-score; in assay [3], 3.75 z-score; in assay [4], 2.17 z-score; in assay [5] it was 2.94 z-score.

In the case of “CCGATTAACATCAAATAAATCCCTGATGTTAATCGGGTCTTGATTCGCTTGACGCTGCTG”, the binding signal in assay [1] stood at 3.07 z-score; in assay [2], 4.02 z-score; in assay [3], 1.92 z-score; in assay [4], 5.66 z-score; in assay [5] it was 5.06 z-score.

As for “CCGATTAACATCAGGCCACCCCCTGATGTTAATCGGGTCTTGATTCGCTTGACGCTGCTG”, the binding signal in assay [1] is 3.91 z-score; in assay [2] it was 2.49 z-score; in assay [3], 2.66 z-score; in assay [4] it was 5.42 z-score; in assay [5], 5.7 z-score.

As to “CCGATTAACATCATCCCCCCCCATGATGTTAATCGGGTCTTGATTCGCTTGACGCTGCTG”, the binding signal in assay [1] was 6.69 z-score; in assay [2] it was 4.12 z-score; in assay [3], 7.34 z-score; in assay [4], 4.5 z-score; in assay [5] it was 5.38 z-score.

On to “CCGATTAACATCACTTGGGAAACTGATGTTAATCGGGTCTTGATTCGCTTGACGCTGCTG”, for which the binding signal in assay [1] came out at 1.38 z-score; in assay [2], 2.05 z-score; in assay [3], 2.44 z-score; in assay [4], 1.01 z-score; in assay [5], 1.18 z-score.

For “CCGATTAACATCAGGGAATGACCTGATGTTAATCGGGTCTTGATTCGCTTGACGCTGCTG”, the binding signal in assay [1] was determined as 2.15 z-score; in assay [2] it was 3.16 z-score; in assay [3], 1.03 z-score; in assay [4], 3.4 z-score; in assay [5] it was 5.79 z-score.

On to “CCGATTAACATCAGAACTTCCCATGATGTTAATCGGGTCTTGATTCGCTTGACGCTGCTG”, for which the binding signal is 2.63 z-score in assay [1]; 2.58 z-score in assay [2]; 1.5 z-score in assay [3]; 3.3 z-score in assay [4]; 2.91 z-score in assay [5].

(Values after article PMC5700166.)
